# Source: PubChem BioAssay
# Most compounds without a hit are left out; they make up all but 3.5% or so of the library.
# MITF primary: human MITF inhibition, primary screen. O75030. AlphaScreen MITF homodimerization, bead proximity signal. inhibition, % at 2.6 µM. 650,000 compounds, 0.91% hits. AID 1259374; in the data active means inhibition above about 50%;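 further: 0% = vehicle wells with protein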
# TEAD-YAP inh: TEAD-YAP interaction inhibition; HEK-TIYL cells, TEAD-Gal4/YAP UAS-luciferase luminescence; inhibition, % at 9.12 µM; 640,000 compounds, 1.4% hits; AID 1259422; in the data active means inhibition above about 32%;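 further: 0% = median of test compound wells and 100% = reference inhibitor wells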
# GPR151 ag: activators of human GPR151; activation, % at 11.2 µM; AID 1508602; PathHunter beta-arrestin GPR151 cells, luminescence; Q8TDV0; 650,000 compounds, 1% hits; in the data active means activation above about 4.9%;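 further: 0% = median of compound wells and 100% = cells with positive control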
# Target sequence (Q8TDV0 whole entry, looked up): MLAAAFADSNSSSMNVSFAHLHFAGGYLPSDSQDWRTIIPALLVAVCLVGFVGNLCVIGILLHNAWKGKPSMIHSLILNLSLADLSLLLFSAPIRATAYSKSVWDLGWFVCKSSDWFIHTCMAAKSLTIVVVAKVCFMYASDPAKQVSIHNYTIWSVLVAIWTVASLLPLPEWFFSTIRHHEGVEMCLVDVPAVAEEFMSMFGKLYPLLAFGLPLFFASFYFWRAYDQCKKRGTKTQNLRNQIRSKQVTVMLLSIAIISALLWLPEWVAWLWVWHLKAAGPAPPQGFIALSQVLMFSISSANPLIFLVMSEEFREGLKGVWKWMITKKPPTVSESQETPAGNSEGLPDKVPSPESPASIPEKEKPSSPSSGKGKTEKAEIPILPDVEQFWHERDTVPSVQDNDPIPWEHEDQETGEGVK
# FBW7 activator: human FBW7 E3 ligase activation, primary screen. AID 1259310. 650,000 compounds, 0.13% hits. Q969H0. AlphaScreen FBW7–phospho-cyclin E peptide binding, activator screen. normalized activity (activation), % at 26.1 µM; in the data active means normalized activity above about 1.9%;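 further: purified mutant Fbw7 with reduced substrate affinity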
# An asterisk follows results filed as active; . = no result shown.
SMILES,MITF primary,TEAD-YAP inh,GPR151 ag,FBW7 activator
CCCCNC(=O)c1c(Cl)nc(Cl)c([N+](=O)[O-])c1Cl,-0.5,45.0*,-0.7,-0.1
O=C(Nc1ccc(-c2ncnc3[nH]ccc23)cc1)C1COc2ccccc2O1 (stereo not given),23.4,51.7*,-1.0,1.3
COc1ccccc1C(NC(=O)C1CCCCC1)c1ccc2cccnc2c1O (stereo not given),8.1,61.0*,1.4,-0.9
O=C(CN1C(=O)c2cccc([N+](=O)[O-])c2C1=O)OCC(=O)c1ccccc1Cl,15.5,2.2,2.0,0.2
CCS(=O)(=O)N1CCN(Cc2cc(OC)c(O)c(OC)c2)CC1,37.3,9.1,1.3,0.0
CCN(Cc1ccccc1)S(=O)(=O)c1cc(C(=O)Nc2ccc(C)c(F)c2)ccc1F,-6.2,57.1*,2.5,0.1
CN=c1scc(-c2cccs2)n1/N=C/c1ccc(O)c(O)c1O,32.0,71.2*,-2.6,-0.7
Cc1cc(C)n(-c2ccc(Cl)c(C(=O)OCC(=O)Nc3cc(C)on3)n2)n1,18.5,2.2,-1.0,0.0
Cc1ccc2c(c1)sc1nc(-c3cc4ccccc4oc3=O)cn12,-2.6,65.6*,-0.1,0.0
Cc1cc(NCCCN2CCCC2=O)nc(Nc2ccncn2)n1,-0.6,-17.5,2.5,0.3
CCCS(=O)(=O)N1CCN=C1SCc1ccccc1,-0.1,-4.4,0.8,0.0
O=C(O)CCC/C=C\C[C@@H]1CO[C@H](C(F)(F)F)O[C@@H]1c1ccccc1O,5.0,.,1.8,2.2*
CNc1c(N)c(=O)oc2ccccc12,9.3,-27.3,-0.2,0.2
CCCNc1nc(Nc2ccncc2)nc2c1ncn2-c1ccsc1,-4.2,56.4*,0.4,-0.2
COC(=O)CN1C(=O)S/C(=C/c2ccc(Br)cc2)C1=O,-9.5,-5.4,-0.7,-0.2
Cc1ccc(C)c(-c2csc(NC(=O)c3sc4ccccc4c3Cl)n2)c1,9.9,-6.5,-1.2,0.2
COc1ccc(C=O)cc1COc1ccccc1F,-3.9,-0.4,0.0,2.1*
Cc1ccc(C(=O)Nc2sc3c(c2C(=O)O)CCCCC3)cc1,-3.5,83.4*,-3.2,-0.1
O=c1oc2ccccc2cc1-c1nnc(-c2ccc(Br)cc2)o1,10.5,-2.8,1.6,0.2
CCc1ccc(C2=CC(c3cc(OC)c(OC)c(OC)c3)n3ncnc3N2)cc1 (stereo not given),8.0,64.6*,-0.7,0.0
CCC(C)C(=O)Nc1ccc(O)cc1C(=O)O (stereo not given),13.1,-5.4,-2.2,0.2
O=C(CNC(=O)c1ccccc1)OCc1ccc([N+](=O)[O-])cc1,-2.1,-1.4,2.2,-0.1
COc1ccc(-c2nnc3n2N=C(c2ccc(C)cc2)CS3)cc1OC,14.6,52.1*,-2.3,0.2
COc1ccc([N+](=O)[O-])cc1NC(=O)c1noc2c1COc1ccccc1-2,-2.6,-4.9,-1.2,0.8
O=C(N/N=C/c1ccc([N+](=O)[O-])cc1)c1n[nH]c2c1CCC2,-16.6,53.8*,-1.2,0.0
SMILES,MITF primary,TEAD-YAP inh,GPR151 ag,FBW7 activator
Cn1cnc(-c2ccccc2Nc2nc(Nc3ccc(N4CCOCC4)cc3)ncc2Cl)n1,27.4,33.4*,0.8,-0.7
O=[N+]([O-])c1ccc(OCCCNCc2ccco2)cc1,31.8,-3.8,-0.1,0.0
Brc1ccc(C2=NN(c3nc(-c4ccccc4)c4cc(Br)ccc4n3)C(c3ccc(Br)cc3)C2)cc1 (stereo not given),9.4,-2.1,0.7,-0.1
CN(Cc1ccccc1)c1ccnc2c(-c3cccc(C(=O)O)c3)cnn12,-13.9,89.1*,-4.4,-0.3
CC(=O)c1cccc(NC(=O)CN(C)S(=O)(=O)c2ccc3[nH]c4c(c3c2)CCCC4)c1,4.1,5.2,0.7,0.0
COc1cccc(NC(=O)c2ccc(NCc3ccccc3OC)c([N+](=O)[O-])c2)c1,2.3,48.8*,1.0,-0.2
Cc1cccc(-c2cc(C(=O)N3CCN(c4ccc([N+](=O)[O-])cc4)CC3)c3ccccc3n2)c1,13.4,2.8,-0.4,-0.1
Cc1c(NS(=O)(=O)c2ccc(C3CCCCC3)cc2)c(=O)n(-c2ccccc2)n1C,6.5,-10.8,-1.5,0.0
CCOc1ccc(NC(=O)C(=O)NCN(C(=O)CCl)c2ccccc2)cc1,18.1,46.5*,-1.4,0.1
C=CCc1ccccc1OCCNCCN,22.8,6.0,-0.6,0.0
Nc1ccc2oc(-c3ccc(O)cc3)nc2c1,6.0,88.8*,-6.1,0.3
Cc1c(C(=O)NCc2cccnc2)sc2ncnc(N3CCN(c4ccccn4)CC3)c12,4.5,34.7*,0.4,-0.1
CC(C)n1cnc2c(NC3CCN(Cc4ccccc4)CC3)nc(Nc3ccncn3)nc21,14.7,71.4*,-2.6,0.3
CC(C)(C)c1ccc(C2NC(=O)c3ccccc3N2)cc1 (stereo not given),7.9,47.8*,0.2,0.0
O=C(Nc1ccc(-c2cn[nH]n2)cc1)C1COc2ccc(F)cc2C1 (stereo not given),-0.4,34.5*,2.0,-0.1
